Measurements as given in PubChem BioAssay AID1159580 (chemical genetic matrix, 2015).
Values joined by “and” are separate entries in the source; they are usually repeats but may differ in a detail not shown here. Equal values may be shown once. The whole screen tested about 5,500 compounds, of which about 2,000 (36%) were called active. Not shown: some 18% with an inconclusive outcome. No stated cut-off is given here; in the data, active means normalized growth mostly below about 0.91 (no sharp cut-off); inconclusive means no clear call, values can overlap the other calls; inactive means mostly above about 0.92. The list shows a part of the results.

Assay: chemical genetic growth profiling, strain panel (AID 1159580);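 further: tested at 20 µM; growth read once vehicle control cultures reached saturation at 30 °C; 1 = growth at the plate median or of vehicle wells; lower values mean less growth of the strain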
Details: S. cerevisiae deletion strains, growth OD

Measured: normalized growth

Cc1cc(O)c2c(c1O)C(=O)c1c(O)cc(C)c(O)c1C2=O
inactive: locus YAL013W, strain DEP1, hits give low values 0.982 | locus YAL021C, strain ccr4, hits give low values 0.948 | locus YAL026C, strain drs2, hits give low values 0.969 | locus YAL030W, strain snc1, hits give low values 0.951 | locus YBL061C, strain skt5, hits give low values 0.968 | locus YBR009C, strain hhf1, hits give low values 0.97 | locus YBR021W, strain FUR4, hits give low values 1.12 | locus YBR023C, strain chs3, hits give low values 0.983 | locus YBR171W, strain sec66, hits give low values 0.948 | locus YBR229C, strain ROT2, hits give low values 0.969 | locus YBR231C, strain swc5, hits give low values 0.974 | locus YBR279W, strain paf1, hits give low values 0.989 | locus YCL011C, strain gbp2, hits give low values 0.939 | locus YCL016C, strain dcc1, hits give low values 0.978 | locus YCL029C, strain bik1, hits give low values 0.988 | locus YCL061C, strain MRC1, hits give low values 0.978 | locus YCL069W, strain vba3, hits give low values 0.966 | locus YCR088W, strain abp1, hits give low values 0.98 | locus YDL005C, strain med2, hits give low values 0.971 | locus YDL035C, strain GPR1, hits give low values 0.975 | locus YDL040C, strain nat1, hits give low values 0.991 | locus YDL074C, strain BRE1, hits give low values 1 | locus YDL101C, strain DUN1, hits give low values 0.947 | locus YDL134C, strain PPH21, hits give low values 0.967 | locus YDL185W, strain tfp1, hits give low values 0.979 | locus YDL192W, strain arf1, hits give low values 0.987 | locus YDR001C, strain nth1, hits give low values 0.952 | locus YDR069C, strain doa4, hits give low values 0.942 | locus YDR101C, strain arx1, hits give low values 0.993 | locus YDR137W, strain rgp1, hits give low values 0.877 | locus YDR150W, strain NUM1, hits give low values 0.989 | locus YDR159W, strain sac3, hits give low values 0.973 | locus YDR162C, strain NBP2, hits give low values 0.921 | locus YDR195W, strain ref2 1.04 | locus YDR297W, strain sur2, hits give low values 0.973 | locus YDR318W, strain mcm21, hits give low values 0.985 | locus YDR334W, strain swr1, hits give low values 0.921 | locus YDR335W, strain msn5, hits give low values 0.961 | locus YDR388W, hits give low values 0.986 | locus YDR392W, strain spt3, hits give low values 0.858 | locus YDR502C, strain sam2, hits give low values 1 | locus YEL003W, strain gim4, hits give low values 0.956 | locus YEL037C, strain rad23, hits give low values 0.972 | locus YEL061C, strain CIN8 (second series), hits give low values 0.97 | locus YEL061C, strain CIN8, hits give low values 0.97 | locus YER015W, strain faa2, hits give low values 0.95 | locus YER016W, strain bim1, hits give low values 0.979 | locus YER110C, hits give low values 0.992 | locus YER111C, strain swi4, hits give low values 0.963 | locus YER155C, strain BEM2 (second series), hits give low values 0.946 | locus YER155C, strain BEM2, hits give low values 0.996 | locus YER167W, strain BCK2, hits give low values 1.01 | locus YFR010W, strain ubp6, hits give low values 0.942 | locus YGL078C, strain dbp3, hits give low values 0.993 | locus YGL086W, strain mad1, hits give low values 0.981 | locus YGL167C, strain pmr1, hits give low values 0.977 | locus YGL173C, strain kem1, hits give low values 0.946 | locus YGL227W, strain vid30, hits give low values 0.983 | locus YGL240W, strain doc1, hits give low values 0.962 | locus YGL248W, strain PDE1, hits give low values 0.945 | locus YGL253W, strain hxk2, hits give low values 0.985 | locus YGR078C, strain PAC10, hits give low values 0.983 | locus YGR135W, strain pre9, hits give low values 0.988 | locus YGR229C, strain SMI1, hits give low values 0.992 | locus YGR252W, strain gcn5, hits give low values 1.16 | locus YHR013C, strain ard1, hits give low values 0.957 | locus YHR027C, strain rpn1, hits give low values 0.951 | locus YHR030C, strain SLT2, hits give low values 0.964 and 0.996 | locus YHR079C, strain IRE1 (second series), hits give low values 0.985 | locus YHR079C, strain IRE1, hits give low values 1 | locus YHR094C, strain hxt1, hits give low values 0.995 | locus YHR129C, strain ARP1, hits give low values 0.963 | locus YHR142W, strain chs7, hits give low values 0.964 | locus YHR200W, strain rpn10, hits give low values 0.994 | locus YIL066C, strain RNR3, hits give low values 0.939 | locus YIL073C, strain SPO22, hits give low values 1.3 | locus YIL125W, strain kgd1, hits give low values 1 | locus YIR030C, strain dcg1, hits give low values 0.997 | locus YJL092W, strain hpr5, hits give low values 0.965 | locus YJL095W, strain BCK1 (second series), hits give low values 0.974 | locus YJL095W, strain BCK1, hits give low values 0.893 and 0.997 | locus YJL115W, strain asf1, hits give low values 0.938 | locus YJL129C, strain trk1, hits give low values 0.891 | locus YJL134W, strain LCB3, hits give low values 0.977 | locus YJL154C, strain vps35, hits give low values 0.971 | locus YJL164C, strain tpk1, hits give low values 0.971 | locus YJL166W, strain qcr8, hits give low values 0.978 | locus YJL168C, strain set2, hits give low values 0.969 | locus YJL187C, strain SWE1 (second series), hits give low values 0.903 | locus YJL187C, strain SWE1, hits give low values 0.968 | locus YJR043C, strain POL32, hits give low values 1.02 | locus YJR066W, strain TOR1, hits give low values 0.926
